# D1 ag – agonists of human D1 dopamine receptor; HEK293 T-REx D1 cells, calcium flux, agonist mode; activation, % at 2 µM; 360,000 compounds, 1% hits; AID 504660; in the data active = activation above about 30%; note: 0% is about no effect
# Target sequence (P21728 whole entry, looked up): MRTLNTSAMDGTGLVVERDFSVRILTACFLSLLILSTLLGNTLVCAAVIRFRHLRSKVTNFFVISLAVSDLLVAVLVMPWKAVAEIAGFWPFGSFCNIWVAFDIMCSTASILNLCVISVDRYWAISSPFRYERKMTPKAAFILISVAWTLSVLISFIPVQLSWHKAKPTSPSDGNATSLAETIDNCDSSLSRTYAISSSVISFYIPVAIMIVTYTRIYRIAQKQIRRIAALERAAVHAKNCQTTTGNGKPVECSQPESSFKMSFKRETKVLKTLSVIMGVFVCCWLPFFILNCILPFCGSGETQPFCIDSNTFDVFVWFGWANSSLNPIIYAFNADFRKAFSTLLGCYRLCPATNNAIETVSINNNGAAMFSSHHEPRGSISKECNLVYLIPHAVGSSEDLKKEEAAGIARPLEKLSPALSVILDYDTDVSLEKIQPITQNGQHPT
#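 Agonism was scored from calcium flux recorded over 180 s (1 read/s) after pintool compound addition, following a 10-cycle baseline. Cells were inducible force-coupled HEK293 TREx D1, plated overnight at 30 C and loaded with no-wash calcium dye.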
# D1 antagonist – human D1 dopamine receptor antagonism. P21728. HEK293 TREx D1 cells, calcium flux, dopamine EC80; hits give low values. activity change, negative = inhibition, % at 10 µM. 360,000 compounds, 3.2% hits. AID 504652; in the data active = activity change below about -30%; note: % is set by controls: 0 for no effect and ±100 for the full control effect
#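 Calcium flux readout: force-coupled, inducible Hek293 Trex D1 line, cells induced overnight at 30 C with tetracycline, dye-loaded 30–90 min at RT. Antagonism scored against EC80 dopamine challenge given 180 s after compound.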
# DRD3 agonist – D3 dopamine receptor (human) agonism; P35462; 410,000 compounds, 0.58% hits; D3R DiscoveRx beta-arrestin cells, luminescence, 90 min; max activation, %; in the data active = max activation above about 30%; note: 0% is about no effect
#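 Agonist-mode cell screen: cells plated at 1500/well and incubated overnight at 37 °C, then exposed to library compounds for 90 min at 37 °C. Detection reagent was added for 30–60 min at room temperature, and luminescence was read.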
# D1 PAM – enhances dopamine response at the human D1 receptor; P21728; HEK293 TREx D1 cells, calcium flux, dopamine EC20 potentiation; potentiation, % at 10 µM; 360,000 compounds, 0.036% hits; in the data active = potentiation above about 30%; note: 0% is about no effect
# D3 antag – blocks the human D3 dopamine receptor | max response, negative = inhibition, % | P35462 | 360,000 compounds, 2.5% hits | D3R cells, DiscoveRx beta-arrestin luminescence, antagonist mode; hits give low values; in the data active = max response below about -50%; inconclusive = no clear call, values can overlap the other calls; note: % is set by controls: 0 for no effect and ±100 for the full control effect
#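 Cells plated overnight at 1500 cells/well, then exposed to library compounds with dopamine controls for 90 minutes at 37 degrees C. DiscoveRx reagent added for 30–60 minutes at room temperature; luminescence read, quantitative HTS format.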
# * marks the source's active call; other numbers are inactive results; ? = inconclusive; · = no result given. Hits are enriched below; roughly 6% of the tested compounds scored in any of these assays.
SMILES,D1 ag,D1 antagonist,DRD3 agonist,D1 PAM,D3 antag
CC(C)CCN(C(=O)Cc1ccccc1F)c1c(N)n(Cc2ccccc2)c(=O)[nH]c1=O,1,-55*,-4,-3,-14
Cc1nc2sccn2c(=O)c1S(=O)(=O)Nc1cc(C(F)(F)F)ccc1Cl,0,-25,8,-3,·
CCCCNC(=O)C1CC(c2ccc(C(F)(F)F)cc2)=NO1 (stereo unspecified),17,-26,20,3,9
Cc1ccc(-c2nc3sc4c(N)ncnc4c3c3c2CCCC3)cc1,3,-61*,10,-21,-23
CN1CCC(Oc2ccccc2Sc2ccccc2)CC1,26,-63*,-7,-10,-63*
O=C(c1cn(-c2ccccc2)nc1-c1cccs1)N1CCOCC1,4,-11,-9,4,-25
CCc1noc(C)c1C(=O)N1CCN(S(=O)(=O)c2cc(C)ccc2C)CC1,-1,-31*,-9,11,3
C=CCn1c(N)c(C(=O)OC(C)(C)C)c2nc3ccccc3nc21,3,17,3,0,16
C/C=C/c1ccc(OCCNCc2ccccc2)c(OC)c1,8,-4,-19,-9,-77*
CCC(C)NS(=O)(=O)c1ccc(NC(=O)c2ccc([N+](=O)[O-])cc2Cl)cc1 (stereo unspecified),4,-31*,2,-4,17
COc1cccc(CNC(=O)c2ccc(CS(=O)(=O)Cc3ccc(C)cc3)o2)c1,14,-43*,6,-2,0
Cc1cc(NC(=O)c2ccc3c(c2)OCCO3)ccc1NC(=O)c1cc2ccccc2o1,3,4,10,6,49
Cc1cccc(C)c1NC(=O)CN1CCCCCC1,·,·,-18,·,·
OCCOCCNc1ncnc2c1cnn2-c1ccc(Cl)cc1,2,8,3,2,5
CC1Cc2ccccc2N1CC(=O)N(C)c1c(N)n(Cc2ccccc2)c(=O)[nH]c1=O (stereo unspecified),4,-8,4,-2,8
COC(=O)[C@]12CCCCC=C1N(CCc1ccc(OC)c(OC)c1)C(=O)[C@H](CC(=O)NCc1ccccc1)C2,·,·,7,·,17
Cc1cnc(NC(=O)CSc2ncc(-c3ccccc3)n2Cc2ccco2)s1,79*,-32*,-6,-9,11
CCOC(=O)c1cc(-c2ccccc2)n(CCC(=O)Nc2ccc(C(F)(F)F)cc2)c1C,85*,2,-19,-6,·
O=C1CCCCC1Nc1ccc2ccccc2c1 (stereo unspecified),·,·,7,·,-8
COc1cccc(Cn2c(SCC(=O)N3CCN(c4ccc(F)cc4)CC3)nc3ccccc32)c1,1,34,-4,2,·
Cc1cc2c(s1)c1cnn(Cc3c(F)cc(F)cc3F)c(=O)c1n2C,0,4,·,3,·
C=CCn1c(SCC(=O)Nc2sccc2C(N)=O)nc2sc(C)c(C)c2c1=O,4,-6,41*,-5,10
COc1cc(CN2CCN(S(=O)(=O)c3ccccc3)CC2)cc(OC)c1O,1,-61*,0,-6,·
COc1ccc(/C=N/Nc2nnc(C)n2N)cc1OC(C)=O,0,11,-10,-8,-56*
Cc1ccc(C(=O)Nc2cccc(-c3nc4cccnc4s3)c2C)cc1,1,-4,-17,-3,·
SMILES,D1 ag,D1 antagonist,DRD3 agonist,D1 PAM,D3 antag
COc1cccc(-c2oc3c(c2-c2ccc(OC)nc2)C(O)CCC3)c1 (stereo unspecified),·,·,-3,·,15
O=C(Nc1ccc(Cl)cc1)NC1CCCCC1,9,-18,0,-5,5
Fc1ccc(-n2cc(CNCCc3ccncc3)c(-c3ccccc3Cl)n2)cc1,10,-32*,-11,-2,-1
Clc1ccc(OCCCCCN2CCCC2)c(Br)c1,73*,-10,-14,-6,-52*
COC(=O)c1ccc(CN(c2ccc(C(=O)O)c(O)c2)S(=O)(=O)c2ccc(Cl)c([N+](=O)[O-])c2)cc1,4,-2,-2,-4,-23
Cc1cc(F)c(F)c(C(=O)N2CCC(C)CC2)c1Cl,2,18,0,-5,12
NC1=NC(=O)C(CC(=O)NCc2ccccc2)S1 (stereo unspecified),4,5,3,-2,-65*
CC(=O)Nc1ccc(NC2=C/C(=N/S(=O)(=O)c3cccs3)c3ccccc3C2=O)cc1,0,-5,-18,-2,-66*
CC(C)c1ccc(OCc2ccc(C(=O)O)o2)cc1,5,4,0,-6,-9
C#CCN(C)CC/C=C1\c2ccccc2CSc2ccccc21,3,-2,-21,-23,-71*
CC1=NN(c2cccc(F)c2)C(=O)/C1=C/c1ccc(N(C)C)cc1,-1,-85*,-1,-14,0
O=C(NCCCN1CCc2ccccc2C1)Nc1ccc(Br)cc1,41*,-26,-8,-7,-55*
O=C1OC[C@H](Cc2ccc3c(c2)OCO3)/C1=C\c1ccc2c(c1)OCO2,20,-33*,3,0,5
OC(c1cc(-c2ccc(Cl)cc2)nc2ccccc12)C1CCCCN1 (stereo unspecified),7,-23,2,-2,-13
COC(=O)c1ccc(CNC(=O)c2ccccc2C(=O)NCC2(CBr)OCCO2)cc1,·,·,3,·,21
CCS(=O)(=O)N1CCN(C(C)CCc2ccccc2)CC1 (stereo unspecified),0,0,14,0,-51*
O=C(NC1CCCc2ccccc21)c1cccc(Br)c1 (stereo unspecified),3,-44*,-4,-2,-15
O=C(Nc1ccc(F)cc1)NC1CCCCCCC1,12,-35*,-5,4,5
Cc1cccc(NCc2cccc3ccccc23)n1,1,-91*,-3,-3,1
O=C1OCC(O)=C1Cc1ccccc1,·,·,2,·,16
CCCCOc1ccc(CNC(=O)c2cnc3sc(N4CCCC4)nn3c2=O)cc1,1,-10,13,-4,·
CCOC(=O)CSc1nc(C)cc(=O)[nH]1,0,-9,-3,-4,22
CC(=O)Nc1ccc(N2C(=O)c3cccc4c(O)ccc(c34)C2=O)cc1,283*,2,7,12,59
O=C1CCC(C(=O)OCC(=O)c2ccccc2)N1 (stereo unspecified),0,·,6,-3,11
Cc1cc(=O)[nH]c(-n2[nH]c3c(c2=O)CCCC3)n1,21,-37*,-4,-4,-9
O=C(CN1C(=O)NC2(CCCCC2)C1=O)Nc1ccc(F)cc1,2,11,0,-3,-3
Cn1nc(C(C)(C)C)cc1N1C(=O)CCC1(C)C(=O)Nc1ccc2c(c1)OCCO2 (stereo unspecified),·,·,4,·,11
COc1ccc(C(=O)Nc2cc3c(cc2N2CCCCC2)n(C)c(=O)n3C)cc1OC,-1,-6,32*,-3,24

# Screening results: PubChem, National Center for Advancing Translational Sciences (NCATS)
